The list is a sample of the results.
aSyn UTR act: Activators via SNCA 5'UTR binding, MLPCN. alpha-synuclein 5'UTR reporter, activators screen. activity score, % (tested at 7.5 µM), hits read low. actives 7.1% (n = 300,000). AID 1814, 2009; in the data active = activity score below about -60%
Starred values were filed as active, the others as inactive.

SMILES	aSyn UTR act
Fc1cccc(Cl)c1Cc1noc(/C=C/c2ccccc2)n1	-209.3*
COCCN(CC(=O)NC1CCCCC1)C(=O)/C=C/C(=O)c1ccc(OC)cc1O	78.8
Cc1onc(-c2ccccc2Cl)c1C(=O)N1CCN(c2cccc(Cl)c2)CC1	67.3
CCOC(=O)c1ccc(NC(=O)CC2SCCNC2=O)cc1 (stereo not given)	-81.4*
Oc1ccccc1-c1nnc(SCCN2CCOCC2)n1Cc1ccccc1	80.7
COc1ccc(Nc2nc(-c3ccc4c(c3)NC(=O)CO4)cs2)cc1	-109.6*
Cc1cccc(-c2nc(C#N)c(N3CCCCCC3)o2)c1	-68.3*
O=[N+]([O-])c1nn(-c2ccccc2)n(O)c1=NC1CCN(Cc2ccccc2)CC1	76.4
N=C1C(c2nc3ccccc3s2)=C(O)CN1c1ccccc1	-119.9*
COc1ccc(CNc2nc3ccccc3n2C)c(O)c1	-133.5*
COc1cccc(C2=CC(c3ccc(N(C)C)cc3)n3nnnc3N2)c1 (stereo not given)	-75.9*
O=S(=O)(Nc1cc(Sc2cccc3cccnc23)c(O)c2ccccc12)c1ccccc1	-138.9*
COc1ccc(C(=O)N=c2sc3ccccc3n2C)cc1	-192.9*
C=CCn1c(C)cc(C2=NNC(=NC(C)(C)C)SC2)c1C	89.4
Cc1ccc2c(CC(=O)Nc3nc(C)cs3)coc2c1	-70.3*
CCOC(=O)c1oc2ccccc2c1N	-90.0*
O=C(Nc1ccn(-c2ccccc2)n1)c1ccccc1Br	-161.5*
CC(C)(C)c1nnc(NC(=O)c2cccs2)s1	-143.3*
CC(=O)c1cc(NC(=O)c2ccc(C)cc2)c(=O)oc1/C=C/N(C)C	-78.2*
CC(C)(C)C(=O)CSc1ncnc2c1cnn2-c1ccccc1	-161.8*
Cc1cc(C)nc(Nc2ccc(C)c([N+](=O)[O-])c2)n1	-99.4*
COC(=O)c1nn(-c2ccc3c(c2)CCN3C(C)=O)cc1O	90.6
COc1ccc(C(=O)Nc2ccccc2C(=O)Nc2ccccn2)cc1	-104.4*
O=C(NCCc1ccccc1)Nc1ccc2c(c1)OCO2	-79.7*
CCCc1nnc(NC(=O)Nc2ccccc2OC)s1	-91.8*
SMILES	aSyn UTR act
COc1ccc(CN(C(=O)c2cc3ccccc3oc2=O)C2CCCCC2)cc1OC	-64.7*
CC1CCCN(C(=O)CSCC(=O)Nc2nc(-c3cccs3)cs2)C1 (stereo not given)	-75.6*
O=C(N/N=C/c1cn(-c2ccccc2)nc1-c1cccs1)c1ccc(Cl)cc1	-65.8*
Cc1cc(C)c2c3c(sc2n1)C1(CCSCC1)C(C#N)=C(N)O3	-89.9*
COc1ccccc1N1CCN(C(=O)CSc2ncccc2-c2nc3ccccc3[nH]2)CC1	-68.2*
Nc1ncccc1OCc1ccc(Br)cc1	-158.8*
Nc1ccccc1NC(=O)NC(=O)c1ccccc1	-169.3*
O=C(c1cccs1)c1coc2ccc(O)cc12	-199.9*
COc1cc(OC)cc(C(=O)Nc2ccc3nc4n(c(=O)c3c2)CCCC4)c1	-120.2*
CCC(=O)Nc1ccc(C(=O)N/N=C/c2ccccc2[N+](=O)[O-])cc1	-81.1*
COc1ccccc1NC(=O)Nc1ccc(-n2ccc(C(F)(F)F)n2)cc1	-211.5*
Cc1ccc2nc(NC(=O)CSc3nncc(=O)n3N)sc2c1	-98.5*
COc1ccc(C(=O)Nc2nc3cc4c(cc3s2)OCO4)c(OC)c1	-97.7*
Nc1ccc2c(c1)Cc1cc([N+](=O)[O-])ccc1-2	-79.4*
CN(C)S(=O)(=O)Oc1cccc(C(=O)Nc2ccc([N+](=O)[O-])cc2)c1	-168.3*
COc1ccc(Cc2nc(C(=O)Nc3ccccc3)cs2)cc1	-73.1*
COc1cccc(NC(=O)C2CCN(S(=O)(=O)c3ccc4c(c3)NC(=O)C(C)S4)CC2)c1 (stereo not given)	-68.1*
COCc1cc(=O)n2[nH]c(-c3ccc(C)cc3)cc2n1	-127.6*
CC(C)(C)c1ccc(-c2noc(CCC(N)=O)n2)cc1	90.8
CCOC(=O)C1CCN(C(=O)c2cc3cc4cc(OC)ccc4nc3o2)CC1	-71.1*
COc1nc(C)ccc1-c1noc(-c2cccnc2)n1	-106.1*
CN(C)S(=O)(=O)c1ccc(C(=O)Nc2nnc(-c3ccc4c(c3)CCCC4)o2)cc1	69.0
COc1ccc(/C=C/C(=O)Oc2cccc(/C=N/NC(=O)c3cccc(F)c3)c2)cc1	-150.7*
COc1ccc(OCc2cc(C(=O)O)c(C)o2)cc1	-92.8*
O=C(CNC(=O)c1cccs1)c1ccc(Cl)cc1	-88.6*
SMILES	aSyn UTR act
O=C(Nc1ccc(Cl)cc1)N1CC=CCC1	-133.8*
CN(C)S(=O)(=O)c1ccc(C(=O)NCCSc2ccccc2)cc1	-115.5*
CN(CC1COc2ccccc2O1)C(=O)c1ccc(N(C)C)cc1 (stereo not given)	-61.5*
O=C(N/N=C/c1ccccn1)c1ccc(N/N=C/c2ccccn2)cc1	-132.4*
COc1ccc(C(=O)CCNc2ccc(F)cc2)cc1	-114.2*
Cc1cc(O)c(C(=O)/C=C/c2ccc(C(C)C)cc2)c(=O)o1	-129.2*
Cc1cc(C)nc(SCC2COc3ccccc3O2)n1 (stereo not given)	-70.8*
COc1ccc(C(=O)Cc2cc3ccccc3oc2=O)cc1	-124.6*
Cc1cc(NC(=O)/C=C/c2ccccc2)no1	-156.2*
Cc1cc2oc3cc(NCCC4CCCN4C)ccc3c(=O)c2cc1C (stereo not given)	-184.2*
CC(=O)c1cccc(NC(=S)NC(=O)c2cccc(C)c2)c1	-145.2*
COc1cc2[nH]c(C(=O)N3CCc4ccccc43)cc2c(OC)c1OC	-93.3*
COc1cccc(Oc2nnnn2-c2ccccc2)c1	-179.7*
CCc1ccc2oc(-c3ccc(OC)cc3)cc(=Nc3c(C)n(C)n(-c4ccccc4)c3=O)c2c1	-77.3*
CN(C)/C=N/c1c(C#N)cnn1-c1nc2ccccc2s1	-96.1*
O=C1/C(=C/c2cccc3ccccc23)CCCc2ccccc21	-106.0*
O=[N+]([O-])c1ccc(N/N=C/c2sc(N3CCOCC3)nc2-c2ccccc2)c(S(=O)(=O)Nc2ccc(Cl)cc2)c1	75.8
CSc1cccc(NC(=O)c2cccc3cccnc23)c1	-134.1*
Cc1ccc(NC(=O)c2cc(N(C)C)ccc2[P+](=O)O)cc1	-154.5*
CC(=O)c1ccc(N/N=C(/C(N)=O)C2=NC(C)(C)Cc3ccccc32)cc1	56.4
CCCc1cc(NC(=O)CCl)n(-c2ccccc2)n1	-79.4*
Cc1csc(NC(=O)Cc2ccc(F)cc2)n1	-64.7*
CCN(CC)CCNC(=O)c1cc2c(=O)n(CC)c3ccccc3c2s1	-124.6*
Cc1cc(C)c2nc(SCC(=O)N3CC(=O)Nc4ccccc43)c(C#N)cc2c1	66.6
CCOC(=O)c1ccc(CSc2nnc(-c3ccncc3)n2N)cc1	-63.2*
SMILES	aSyn UTR act
COc1ccccc1Nc1nc2ccc(C)cc2cc1C#N	-87.2*
Cn1c(=NC(=O)COc2ccccc2)sc2cccc(F)c21	-150.0*
O=C(CCCN1C(=O)/C(=C/c2ccc3c(c2)OCO3)SC1=S)Nc1ccc(C(=O)O)cc1	101.6
CCOC(=O)c1c(NC2OC(=O)c3c2ccc(OC)c3OC)sc(C(=O)OC(C)(C)C)c1C (stereo not given)	-79.5*
CC(=O)c1cc(C#N)c(SCc2ccc(F)cc2)nc1C	-98.2*
O=C(c1ccc2c(Cl)c3c(nc2c1)CCCC3)N1CCC(N2CCCCC2)CC1	-89.0*
C/C(CC(=O)Nc1ccc(C)c(Cl)c1)=N\NC(=O)c1ccccn1	-70.6*
CN(C)S(=O)(=O)c1cccc(C(=O)Nc2ccc(Cl)cn2)c1	-116.2*
CCOC(=O)c1c(C)[nH]c(C(=O)OCc2ccccc2F)c1C	-110.3*
COc1ccc(/C(N)=N/OC(=O)c2cccc([N+](=O)[O-])c2)cc1	-129.2*
O=C(CCc1ccccc1)Nc1nc2c(F)cc(F)cc2s1	-99.0*
O=C1c2ccccc2C(=O)C1c1ccc2ccccc2n1	94.4
Cc1ccc(C(=O)N/N=C\c2ccccc2[N+](=O)[O-])cn1	-111.1*
O=C(Nc1ccc(C(=O)Oc2ccccc2)c(O)c1)c1ccco1	-118.7*
O=C(N/N=C/c1cc(Br)cc(Cl)c1O)c1ccc2c(c1)OCO2	50.0
CCOC(=O)c1cc(-c2ccc(/C=C3/C(=O)N(c4ccc(C(=O)O)cc4)N=C3C)o2)ccc1Cl	-75.5*
Cc1cc(C(=O)CN2C(=O)NC(CC(C)C)C2=O)c(C)n1-c1ccccc1F (stereo not given)	-148.4*

Assay outcomes (PubChem)
